The values that follow come from PubChem BioAssay (NCI).

Test systems include DU-145 prostate; K-562 leukemia; MALME-3M melanoma; MDA-MB-231 breast; SF-268 CNS; SF-295 CNS; SF-539 CNS; UACC-257 melanoma; M14 melanoma.
What all share (test): NCI-60 one-dose screen, 48 h (100 = growth as untreated, 0 = no growth, -100 = all killed)
Holding throughout (details): 10 µM unless noted

About 83,000 compounds went through this panel and 20% of them were active in at least one assay; those are over-represented in the sample as a whole.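 Testing used 96-well plates and a 48-hour single-concentration exposure. Example: -40 means 40% of the starting cells died.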 Unmarked numbers belong to inactive results. Active and inactive are the calls of the source. Rule for the calls: active = growth percent below 10; inactive = the rest.

As for `NC(=O)c1cc(Cl)ccc1NC(=O)c1ccccc1-c1ccccc1`, the growth in the assay with DU-145 prostate is -8.79% (active); with K-562 leukemia it was 11.5%; in the assay with MALME-3M melanoma it was 30.4%; in the assay with MDA-MB-231 breast, 29.4%; in the assay with SF-268 CNS, 54.1%; in the assay with SF-295 CNS, 8.66% (active). For the same compound, the growth was -12.5% (active) with SF-539 CNS, 68.6% in the assay with UACC-257 melanoma and -24% (active) in the assay with M14 melanoma.
For `Cc1cn(C(C=O)OC(C=O)CO)c(=O)[nH]c1=O` (centres undefined), the growth in the assay on DU-145 prostate is 108%; with K-562 leukemia it was 104%; in the assay on MALME-3M melanoma, 98.8%; with MDA-MB-231 breast, 108%; with SF-268 CNS, 113%; with SF-295 CNS it was 102%. The growth is 104% in the assay with SF-539 CNS, 88% with UACC-257 melanoma and 108% in the assay with M14 melanoma.
With `COC(=O)c1c(NC(=O)CSc2nnnn2-c2ccc(OC)cc2)sc(C)c1C`, the growth in the assay on DU-145 prostate was 108%; in the assay on K-562 leukemia it was 81.5%; in the assay on MALME-3M melanoma it was 104%; in the assay on MDA-MB-231 breast, 76.5%; with SF-268 CNS, 93.5%; in the assay on SF-295 CNS it was 156%. Also, the growth was 98.3% in the assay on SF-539 CNS, 16.8% with UACC-257 melanoma and 95.8% in the assay on M14 melanoma.
In the case of `C[C@H]1C(=O)N2c3ccccc3[C@@]3(O)C[C@@H](n4cnc5ccccc5c4=O)C(=O)N1[C@@H]23`, the growth in the assay on DU-145 prostate is 123%; in the assay on K-562 leukemia, 99.2%; with MALME-3M melanoma, 107%; with MDA-MB-231 breast, 110%; with SF-268 CNS it was 112%; with SF-295 CNS it was 130%. The results for the growth in the assay with SF-539 CNS, with UACC-257 melanoma and in the assay with M14 melanoma were 101%, 66.8% and 108%, respectively.
Turning to `CCOC(=O)c1cnc2c(C)cc(C)cc2c1NCCCN(C)C`, the growth with DU-145 prostate is 35.4%; in the assay with K-562 leukemia, 8.6% (active); in the assay with MALME-3M melanoma, 51%; in the assay with MDA-MB-231 breast, 35.7%; in the assay on SF-268 CNS it was 35.7%; in the assay with SF-295 CNS, 29.9%. Further, the growth with SF-539 CNS is 28.9%; with M14 melanoma, 34.2%.
With `O=C1/C(=C/c2ccccc2O)C(=S)SN1Cc1ccco1`, the growth in the assay with DU-145 prostate is 103%; in the assay with K-562 leukemia, 46.4%; with MALME-3M melanoma it was 106%; with MDA-MB-231 breast, 108%; in the assay on SF-268 CNS, 105%; in the assay on SF-295 CNS, 94.3%. The growth with SF-539 CNS was 97.4%; in the assay on UACC-257 melanoma, 99.1%; with M14 melanoma, 99.8%.
`Fc1ccc(-c2nn3c(-c4cc(C(F)(F)F)cc(C(F)(F)F)c4)nnc3s2)cc1`: the growth in the assay on DU-145 prostate is 87.1%; in the assay on K-562 leukemia it was 68.8%; with MALME-3M melanoma, 43.8%; in the assay on MDA-MB-231 breast, 39.5%; with SF-268 CNS it was 37.3%; in the assay on SF-295 CNS it was 38.4%. Besides, the growth in the assay on SF-539 CNS was 39.7%; in the assay on UACC-257 melanoma, 76.7%; in the assay on M14 melanoma, 64.6%.
Take `O=c1c2ccccc2c2nccn2c2cc(Cl)ccc12`: the growth in the assay with DU-145 prostate was 98.1%; in the assay on K-562 leukemia it was 57.7%; in the assay on MALME-3M melanoma, 159%; in the assay on MDA-MB-231 breast, 126%; in the assay on SF-268 CNS it was 91.9%; with SF-295 CNS, 85.5%. The growth was 94.2% with SF-539 CNS, 66.5% in the assay on UACC-257 melanoma and 110% in the assay with M14 melanoma.
Consider `CCCCCCCCCCN1CCC(N2CCCCC2)CC1`, for which the growth was 54.3% in the assay on DU-145 prostate; -75.6% (active) in the assay on K-562 leukemia; -43.9% (active) in the assay on MALME-3M melanoma; -36.3% (active) with MDA-MB-231 breast; 39.8% in the assay with SF-268 CNS; 2.51% (active) in the assay with SF-295 CNS. In addition, the growth in the assay with SF-539 CNS was -80.4% (active); in the assay on UACC-257 melanoma it was -91.2% (active); with M14 melanoma it was -79.4% (active).
Take `O=C(NC1CCS(=O)(=O)C1)c1ccc(C(=O)c2ccccc2)cc1` (centres undefined): the growth is 128% with DU-145 prostate; 108% with K-562 leukemia; 108% with MALME-3M melanoma; 124% in the assay with MDA-MB-231 breast; 118% in the assay on SF-268 CNS; 99.6% in the assay on SF-295 CNS. For the same compound, the values for the growth in the assay with SF-539 CNS, in the assay on UACC-257 melanoma and in the assay on M14 melanoma were 103%, 82.7% and 98.6%, respectively.
On to `CCCn1c(N)c(C(=O)CNc2ccc(I)cc2)c(=O)[nH]c1=O`, for which the growth in the assay on DU-145 prostate was 57.3%; in the assay with K-562 leukemia it was 43.5%; in the assay on MALME-3M melanoma, 80.7%; in the assay on MDA-MB-231 breast, 67.5%; in the assay on SF-268 CNS it was 46.1%; in the assay with SF-295 CNS, 54.2%. The growth in the assay on SF-539 CNS is 57.5%; with UACC-257 melanoma, 72.1%; in the assay on M14 melanoma, 56.2%.
For the compound `COc1ccc(N2CCN(CC(=O)N3CCN(c4nnc(-c5ccccc5)c(-c5ccccc5)n4)CC3)CC2)cc1`, the growth with DU-145 prostate was 70.5%; in the assay with K-562 leukemia it was 18.7%; in the assay on MALME-3M melanoma it was 64.6%; in the assay with MDA-MB-231 breast, 72.1%; with SF-268 CNS it was 62.6%; in the assay with SF-295 CNS, 39.6%. Further, the figures for the growth in the assay on SF-539 CNS and in the assay on M14 melanoma were 53.9% and 64.4%, respectively.
On to `O=c1sc2ncnc3ncn1c32`, for which the growth is 33.6% with DU-145 prostate; 15.2% in the assay with K-562 leukemia; 73.6% in the assay on MALME-3M melanoma; 43.7% in the assay with MDA-MB-231 breast; 82% with SF-268 CNS; 38.4% in the assay with SF-295 CNS. The growth in the assay with SF-539 CNS is 45.8%; with UACC-257 melanoma it was 88.1%; in the assay on M14 melanoma, 14.5%.
On to `COC(=O)C1CCN(S(=O)(=O)c2ccc(-c3ccccc3)cc2)CC1`, for which the growth with DU-145 prostate was 110%; in the assay on K-562 leukemia it was 103%; in the assay on MALME-3M melanoma, 122%; in the assay with MDA-MB-231 breast, 115%; in the assay on SF-268 CNS, 102%; in the assay on SF-295 CNS, 195%. The growth in the assay on SF-539 CNS was 101%; in the assay with UACC-257 melanoma, 62.7%; in the assay on M14 melanoma it was 107%.
